# Laboratory results published in PubChem BioAssay (NCATS).
# “And” between values parts separate entries of the source, which are not always exact repeats. Identical values can stand only once. Values without a mark were called inactive. Records with an inconclusive call do not appear. The source made the active and inactive calls. Unless noted, calls come from the whole dose curve.
# Test: Dual reporter qHTS for antagonist of Pregnane X Receptor (hPXR) against the NCATS DSHEA and TCM libraries: Fluorescence Readout (AID 1920061; active = well fitted curve in the direction sought with a large enough effect; note: 0% is about no effect)
# Details: PXR dual reporter cells, antagonist mode; series mostly up to 40 µM; activity change, negative = inhibition: at the top concentration
# Outline: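 HepG2 hPXR-Luc, 2000 cells/well, charcoal-stripped FBS medium; 5 h attach; RIF 2 uM final; 24 h 37C/5% CO2; CellTiter-Fluor 1 h, fluor 405/540; ONE-Glo 30 min RT, lum.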
row,Structure (SMILES),"activity change, negative = inhibition"
1,C=C1[C@H]2CC[C@H](C(=O)O)[C@@]23CC[C@H](C3)C1(C)C,14.2% (inactive)
2,O=C(O)CC(O)(CC(=O)O)C(=O)O,12% (inactive)
3,CCCCCCCCCC(=O)O,13.3% (inactive)

# Test: qHTS drug screen for cell cycle checkpoint inhibitors in PARPi-resistant BRCA-mutant ovarian cancer cell lines. (AID 1963452)
# Details: PEO1/OlaR viability, CellTiter-Glo luminescence, 96 h; active compounds read low
# Outline: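 PEO1, PEO4 and PEO1/OlaR ovarian cancer cells, 600 per well, exposed 96 h at 37C to a dilution series. Viability read by CellTiter-Glo luminescence, normalized to DMSO and empty wells; activity summarized as Z-AUC.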
row,Structure (SMILES),Z-AUC
1,CCOC(=O)[C@@]1(CCCCCCOc2ccc(Cl)cc2)CO1,1.19
2,Cc1cc(-c2cc(OC(=O)c3ccccc3)ccc2Cl)cc2nnc(Nc3ccc(OCCN4CCCC4)cc3)nc12,-0.528
3,O=C(NCCCNc1nc(Nc2cccc(CN3CCOCC3)c2)ncc1C1CC1)C1CCC1,-0.249
4,Cc1sc2c(c1C)C(c1ccc(Cl)cc1)=N[C@@H](CC(=O)Nc1ccc(OCCOCCOCCOCCNc3cccc4c3C(=O)N(C3CCC(=O)NC3=O)C4=O)cc1)c1nnc(C)n1-2 (some centres not stated),-1.58
5,Cn1ncc2cc(-c3cnc(N)c(Cl)c3N3CCC4(CCNC4=O)CC3)ccc21,-0.513
6,C[C@@H]1CN(CC(=O)N2CC(C)(C)c3ncc(Cc4ccc(F)cc4)cc32)[C@@H](CN2CCOC[C@H]2C)CN1,1.68
7,Cc1nc(NC(=O)N2CCC[C@H]2C(N)=O)sc1-c1ccnc(C(C)(C)C(F)(F)F)c1,-0.211 and -0.86
8,C[C@@H](c1ccc2nccn2c1)n1nnc2ncc(-c3cnn(C)c3)nc21,-0.155
9,Cn1ncc(Cl)c1-c1cc(C(=O)N[C@H](CN)Cc2cccc(F)c2)sc1Cl,0.3
10,O=C(NCCCNC(=O)c1ccc[nH]c1=O)c1cc(-c2ccccc2)on1,0.194
11,CCN(c1cc(-c2ccc(CN3CCOCC3)cc2)cc(C(=O)NCc2c(C)cc(C)[nH]c2=O)c1C)C1CCOCC1,0.506
12,C[C@@H]1COCCN1c1cc(=O)n2c(n1)N(Cc1cncc(Cl)c1)[C@H](C(F)(F)F)CC2,-0.103
13,c1cc(-c2cnn3cc(-c4ccc(N5CCNCC5)cc4)cnc23)c2cccnc2c1,-1.26
14,COc1ccc2nc3n[nH]c(C)c3c(NCCOCCO)c2c1,-0.331
15,COc1ccc(-c2c(C)nn3c(NCCN4CCOCC4)cc(C)nc23)cc1OC,0.717
16,COC(C)(C)CCn1nc(Nc2c(C)cccc2C)c2cnc(Nc3ccc(OCCN4CCCC4)c(F)c3)nc21,-0.962
17,COc1ccc(CNc2nc(N(CCO)CCO)nc3c2ncn3C(C)C)cc1,-0.772
18,Cc1nnc(C[C@@H]2C=C(c3ccc(Cl)cc3)c3ccccc3-n3c(C)nnc32)o1,0.965
19,CC(/C=C/C(=O)NO)=C\[C@@H](C)C(=O)c1ccc(N(C)C)cc1,-0.778
20,O=C(N[C@H]1CCC[C@H](CO)C1)C1CCN(c2nc3cc(Cl)c(-c4ccc(Cl)cc4)cc3o2)CC1,-0.759
21,CN1CCN(C2CCN(C(=O)Nc3cc(Oc4ccc(NC(=O)C5(C(=O)Nc6ccc(F)cc6)CC5)c(F)c4)ccn3)CC2)CC1,0.53
22,CCCCNc1ncc(-c2ccc(CN3CCOCC3)cn2)c(NC2CCC(O)CC2)n1 (configuration not stated),-1.2
23,COc1cc2c(cc1OC(C)C)[C@H](c1ccc(Cl)cc1)N(c1ccc(N(C)CC3CCC(N4CCN(C)C(=O)C4)CC3)cc1)C(=O)C2 (some centres not stated),0.694
24,Cn1ncc(Cl)c1-c1cc(C(=O)NC(CN)Cc2ccc(F)c(F)c2)oc1Cl (configuration not stated),0.713
25,O=C(NCC(=O)N1CCCC1)Nc1ccc2cnccc2c1,-0.618
26,O=C(Nc1ccnc(NC(=O)C2CC2)c1)c1c(Cl)cccc1Cl,-1.13
27,COCCNCc1ccc(-c2cc3nccc(Oc4ccc(NC(=O)C5(C(=O)Nc6ccc(F)cc6)CC5)cc4F)c3s2)nc1,-0.956
28,Cc1cc(C(=O)Nc2cc(Nc3ccc4c(/C=C/c5ccccn5)n[nH]c4c3)ccc2F)n(C)n1,-1.04
29,OC(c1ccc(-c2ccc(CN3CCN(Cc4ccncc4)CC3)cc2)c(F)c1)(C(F)(F)F)C(F)(F)F,-1.4
